High-throughput results: PubChem, National Center for Advancing Translational Sciences (NCATS)
Hits are enriched below; roughly 11% of the tested compounds scored in any of these assays.
HPGD inh: blocks human HPGD enzyme activity; Potency, µM, actives largely listed as inhibitors; 4.3% of 150,000 active; P15428; purified HPGD, NADH fluorescence kinetic, PGE2 substrate
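NADH formation kinetics: reaction with 30 uM PGE2 and 1 mM NAD+ (final), 20 nM enzyme, Tris-HCl pH 8 with Tween 20, after 15 min compound preincubation at room temperature. Fluorescence change, last versus first of five reads.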
PNC assembly inh: perinucleolar compartment assembly inhibition | PC3M PTB-GFP, PNC prevalence imaging, 16 h; active compounds read low | activity change (PNC), negative = inhibition, % at 10 µM | 3.1% of 140,000 active;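 active = readout at or below -70, meaning at least 70% loss of cells showing the perinucleolar compartment, a nuclear body marking cancer cells; inconclusive = readout between -30 and a set limit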
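Read-out is percentage of cells bearing a perinucleolar compartment, from automated 20x imaging of fixed, Hoechst-stained PC3M PTB-GFP cells. Cells were seeded 4 h, then exposed 16 h to compound (23 nl of library stock) in duplicate plates.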
ALDH1A1 block: ALDH1A1 (human) enzyme inhibition | Purified ALDH1A1, NADH fluorescence, propionaldehyde substrate | P00352 | AID 1030 | Potency, µM (highest dose often 75.3 µM), hits mostly inhibitors | 7.3% of 220,000 active
Target sequence (P00352 whole entry, looked up): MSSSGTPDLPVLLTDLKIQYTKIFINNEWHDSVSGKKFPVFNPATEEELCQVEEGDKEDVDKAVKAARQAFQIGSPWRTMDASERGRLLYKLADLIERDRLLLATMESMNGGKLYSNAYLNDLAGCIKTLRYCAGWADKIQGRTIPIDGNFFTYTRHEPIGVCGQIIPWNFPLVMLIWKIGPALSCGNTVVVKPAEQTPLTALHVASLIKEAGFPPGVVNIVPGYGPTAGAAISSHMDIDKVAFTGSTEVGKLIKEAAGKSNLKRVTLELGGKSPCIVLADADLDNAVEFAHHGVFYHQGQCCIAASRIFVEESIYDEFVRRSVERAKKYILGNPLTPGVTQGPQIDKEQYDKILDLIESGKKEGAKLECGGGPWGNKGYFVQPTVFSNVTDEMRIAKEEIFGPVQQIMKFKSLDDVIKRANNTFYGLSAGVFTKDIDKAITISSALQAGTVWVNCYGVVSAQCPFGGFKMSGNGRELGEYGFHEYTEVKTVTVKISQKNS
Hits are given with their value; – = inactive; ? = inconclusive; · = not tested or not shown; ! = not confirmed by another sample; [ ] = another dose, or the depositor's remark. Unless noted, calls follow the shape of the dose curve; as a rule, active = well fitted inhibition curve with a large enough effect (not every such curve was filed as active); inconclusive = small, poorly fitted or top-dose-only effect, or another doubt; inactive = no such curve, though single readings can be large or run the other way.

SMILES | HPGD inh | PNC assembly inh | ALDH1A1 block
C/C=C/c1ccc(OCCn2cncn2)c(OC)c1 | – | ? | 25.1µM
CCN1C(=O)C(CC(=O)Nc2ccc(OC)cc2)N(Cc2cccnc2)C1=S (configuration not stated) | – | – | ?
COC(=O)/C(=C/c1cccnc1)NC(=O)c1ccccc1 | – | ? | –
COCCCNC(=O)CN(c1cccc(Cl)c1C)S(C)(=O)=O | – | – | –
Cc1cc(C)n(-c2ccc(C(=O)N3CCc4ccccc43)cc2)n1 | – | – | –
O=C(O)CCCCCn1c(SCC(=O)Nc2ccc(F)cc2)nc2ccsc2c1=O | · | · | –
CCOc1ccc(CCNC(=O)CCS(=O)(=O)c2ccc(OC)cc2)cc1OCC | · | · | –
Cc1ccc(C2=NN(C(=O)CCC(=O)O)C(c3cn(-c4ccccc4)nc3-c3ccc(C)cc3)C2)cc1 (configuration not stated) | · | · | –
O=C(c1cnccn1)N1CCc2ccccc2C1 | · | · | –
COC(=O)COc1ccc2c(-c3cccc([N+](=O)[O-])c3)cc(=O)oc2c1 | – | – | ?
CC(=O)C1=C(C)NC(SCC(=O)c2cc(Cl)ccc2Cl)=C(C#N)C1c1ccco1 (configuration not stated) | 28µM | – | 25µM
Cc1cc(F)ccc1NCc1ccccc1[N+](=O)[O-] | · | · | 0.631µM
Cc1nonc1C1CCCN1Cc1cn[nH]c1-c1ccc(-c2ccccc2)cc1 (configuration not stated) | · | · | 7.1µM
CCC(=O)c1ccc(N2CCN(C(=O)c3ccccc3F)CC2)c(F)c1 | · | · | 14µM
CC(=O)N1[C@H](Cc2ccccc2)C=C[C@]1(C)C(=O)NCc1ccc(C)o1 | 22.4µM! | – | –
CCC(C)(C)NC(=O)/C=C/c1cccs1 | – | ? | –
COc1ccc(CCn2c(C)ccc2C)cc1OC | – | -100 | –
N=C(N)SCCc1ccncc1 | – | · | –[13.5 µM]
Cc1ccc(-c2nc3ccccc3[nH]2)cc1NC(=O)c1ccco1 | – | ? | –
COc1ccc2c(c1)CCCC21NC(=O)N(CC(=O)NC(=O)NCc2ccccc2)C1=O (configuration not stated) | · | · | –
CCN(CC)S(=O)(=O)c1ccc(C)c(NC(=O)CN(C)C)c1 | · | -84 | –
CC1(C)CC(=O)C(Sc2ccccc2)=C(O)C1 | · | · | 20µM
CC1CCC(C(C)C)C(O)C1 (configuration not stated) | – | · | –
C[C@@]12CCC(=O)C=C1CC[C@H]1C2[C@@H](O)C[C@]2(C)[C@@H]1CC[C@@]2(O)C(=O)CO (some centres not stated) | – | · | –[13.5 µM]
CCN(CC)CCNC(=O)c1ccc(N2CCCCC2)c(NS(=O)(=O)c2ccc(C)cc2)c1 | – | – | 20µM
SMILES | HPGD inh | PNC assembly inh | ALDH1A1 block
C=CCn1c(SCC(=O)Nc2sc3c(c2C#N)CCC3)nnc1C1COc2ccccc2O1 (configuration not stated) | – | ? | ?
CC(=O)Nc1ccc(C(=O)CSc2nnc(-c3ccc(O)cc3)n2CC2CCCO2)cc1 (configuration not stated) | – | – | ?
O=C(COc1ccc(Cl)cc1)NC1=NN(c2ccccc2)C(=O)C1 | – | – | –
O=C(NCc1ccccn1)c1coc(=O)c(Br)c1 | ? | -87 | ?
COc1cccc(C2C(C#N)=C(N)SC(c3ccccc3)C2[N+](=O)[O-])c1 (configuration not stated) | · | · | 5.62µM
CC(=O)c1cccc(NC(=O)COC(=O)COc2c(Cl)cc(Cl)c3ccc(C)nc23)c1 | – | – | –
CC[C@H](C)[C@@H](NC(=O)O[C@@H]1C(=O)c2ccc(OC)cc2O[C@H]1c1ccc2c(c1)OCO2)C(=O)OC | – | · | ?
O=C1NN(c2ccccc2)C(=O)/C1=C/c1coc2ccccc2c1=O | ? | ? | –
CCC(C(=O)OCC(=O)Nc1ccc(SC(F)F)cc1)c1ccccc1 (configuration not stated) | – | ? | –
COc1ccccc1N1CCN(CC(=O)Nc2cc(F)ccc2C)CC1 | – | ? | 18µM
COc1ccc(NC(=O)c2ccc3c(=O)n(-c4ccc(OC)cc4OC)c(=S)[nH]c3c2)cc1 | · | · | 12.6µM
COc1ccc(NS(=O)(=O)c2cc(NC(=O)c3cccc(OCc4c(C)noc4C)c3)ccc2OC)cc1 | – | – | –
CCCSc1nc(SCC(=O)NCc2ccccc2)c2c3c(sc2n1)COC(C)(CC)C3 (configuration not stated) | – | – | –
CC(C)c1csc(CN2CCC(N3CCC(C(=O)NCC4CCCO4)CC3)CC2)n1 (configuration not stated) | · | · | –
O=C(O)CCN1CCOCC1 | – | – | –
Cc1ccccc1NC(=O)C1CCN(c2cnccn2)CC1 | – | – | –
CC(C)C(=O)Nc1cccc(NC(=O)c2ccc(Cl)cc2Cl)c1 | – | ? | –
Cc1cccc(NC(=S)NCCc2ccc3c(c2)OCCO3)c1C | · | · | –
CN(CCc1ccc(Cl)c(Cl)c1)C[C@@H](O)COc1ccc(NS(C)(=O)=O)cc1 | – | · | –
N#Cc1ccc(-c2ccc(F)cc2)nc1SCC(=O)Nc1sc2c(c1C#N)CCC2 | ? | – | 25µM
COC(=O)c1ccc(OCC(=O)c2ccccc2OC)cc1 | – | ? | –
COc1cc(CNCCN(C)C)c(Br)cc1OC1CCCC1 | · | · | –
